{"source": "PubChem BioAssay (NCATS)", "note": "Inconclusive results are not listed. Where a call stands in place of a potency, no number is given. Active and inactive are the calls of the source. Calls follow the shape of the full dose curve. Potency is read from the fitted curve at half-maximal effect.", "data": [{"experiment": "Cytotoxicity counterscreen for inhibitors of SARS-CoV-2 cell entry (AID 1645845); also: nearly all actives have a fitted effect of over 50% in size", "conditions": "cell viability (SARS-CoV-2 entry assay cells); series mostly up to 57.1 µM", "summary_of_the_method": "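Counterscreen run in the same HEK293-ACE2 line as the pseudotyped-particle entry assay, without particles. Viability after 48 h at 37 C was read as ATP luminescence, scaled between cell-containing and cell-free wells.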", "values": [{"smiles": "Nc1nc(OCc2cc(Br)cs2)c2[nH]cnc2n1", "Potency": "inactive"}, {"smiles": "O=C(NNc1ccccc1)c1ccncc1", "Potency": "inactive"}, {"smiles": "CN1C(N)=N[C@](C)(c2cc(NC(=O)c3ccc(F)cn3)ccc2F)CS1(=O)=O", "Potency": "inactive"}, {"smiles": "O=C(CCl)Nc1cccc(NC2=NS(=O)(=O)c3ccccc32)c1", "Potency": "inactive"}, {"smiles": "COc1cc2ncnc(Nc3ccc(O)c(Br)c3)c2cc1OC", "Potency": "inactive"}, {"smiles": "CC(C)(O)CC[C@@H](O)[C@](C)(O)[C@H]1CC[C@@]2(O)C3=CC(=O)[C@@H]4C[C@@H](O)[C@@H](O)C[C@]4(C)[C@H]3CC[C@]12C", "Potency": "inactive"}, {"smiles": "CCn1nc(C2CCN(C(=O)CCO)CC2)nc1-c1cnc(N)c(-c2nnc(C(C)(C)C)o2)n1", "Potency": "inactive"}, {"smiles": "CCc1cc2c(c(OCC(F)(F)F)c(C(=O)NC3CCN(C(=O)CO)CC3)n2C)c(=O)n1CC(=O)c1ccccc1", "Potency": "inactive"}, {"smiles": "CNC(=O)c1ccccc1Nc1nc(Nc2ccc3c(c2OC)CCC[C@@H](N2CCN(CCO)CC2)C3)ncc1Cl", "Potency": "inactive"}, {"smiles": "NC(CC1c2ccccc2Oc2ccccc21)(C(=O)O)C1CC1C(=O)O", "note": "(stereo not given)", "Potency": "inactive"}, {"smiles": "CC(C)(CO)n1cc(C(=O)c2cncc(NC(=O)Cc3ccc(Cl)cn3)c2)c2cnc(N)nc21", "Potency": "inactive"}, {"smiles": "O=C(NOCC(O)CO)c1ccc(F)c(F)c1Nc1ccc(I)cc1F", "note": "(stereo not given)", "Potency": "inactive"}, {"smiles": "C[C@H]1Oc2cc(cnc2N)-c2c(nn(C)c2C#N)CN(C)C(=O)c2ccc(F)cc21", "Potency": "inactive"}, {"smiles": "[2H]c1nc(C)nc([2H])c1-c1cc(NC[C@@H](C)c2cccc3c(C(=O)NC)ccnc23)ncn1", "Potency": "inactive"}, {"smiles": "O=C(O)c1ccc(O)c2ncccc12", "Potency": "inactive"}, {"smiles": "C[C@@H]1CC(=O)Nc2cccc(-c3ccc4c(c3)c(-c3cnn(C)c3)nn4C)c2N1", "Potency": "inactive"}, {"smiles": "Cc1sc2c(c1C)C(c1ccc(Cl)cc1)=N[C@@H](CC(=O)Nc1ccc(OCCOCCOCCOCCNc3cccc4c3C(=O)N(C3CCC(=O)NC3=O)C4=O)cc1)c1nnc(C)n1-2", "note": "(stereo not given in full)", "Potency": "inactive"}, {"smiles": "Cc1ccc(NC(=O)c2ccc(CN3CCNCC3)cc2)cc1Nc1nccc(-c2cccnc2)n1", "Potency": "25.1 µM (active)"}, {"smiles": "Cc1ccc(C(=O)Nc2ccc(Oc3cc4cnn(C)c4cc3-c3cn[nH]c3)c(F)c2)c(=O)n1-c1ccc(F)cc1", "Potency": "inactive"}, {"smiles": "COc1c(Nc2ncc(Cl)c(N[C@H]3[C@H](C(N)=O)[C@@H]4C=C[C@@H]3C4)n2)ccc2c1CCC(N1CCOCC1)CC2", "note": "(stereo not given in full)", "Potency": "inactive"}, {"smiles": "CC1(C)O[C@@H]2C[C@H]3[C@@H]4CCC5=CC(=O)C=C[C@]5(C)[C@H]4[C@@H](O)C[C@]3(C)[C@]2(C(=O)CO)O1", "Potency": "inactive"}, {"smiles": "C=C1C(=O)OC2/C=C(/C)CC/C=C(/C)CCC12", "note": "(stereo not given)", "Potency": "inactive"}, {"smiles": "C=C1CCC2[C@](C)(CO)C(O)CC[C@]2(C)C1C/C=C1/C(=O)OCC1O", "note": "(stereo not given in full)", "Potency": "inactive"}, {"smiles": "COc1cc(N2CCN(C)CC2)ccc1Nc1ncc2c(n1)N(C)c1ccccc1C(=O)N2C", "Potency": "inactive"}, {"smiles": "CCOc1cc(C(=O)N2CCC(N3CCN(C)CC3)CC2)ccc1Nc1ncc2c(n1)N(C1CCCC1)c1ccccc1C(=O)N2C", "Potency": "inactive"}, {"smiles": "C[C@]12CC[C@H](O)CC1=CC[C@@H]1[C@@H]2CC[C@]2(C)C(c3cccnc3)=CC[C@@H]12", "Potency": "inactive"}, {"smiles": "CC(C)NCCCn1c(Sc2cc(Cl)cc(Cl)c2)nc2c(N)ncnc21", "Potency": "inactive"}, {"smiles": "Cc1cccc(-c2[nH]ncc2-c2ccc(F)c(-c3cnn(CCO)c3)c2)n1", "Potency": "inactive"}, {"smiles": "Cc1onc(-c2ccc(F)cc2)c1COc1ccc(C(=O)N2CCS(=O)(=O)CC2)cn1", "Potency": "inactive"}, {"smiles": "CNS(=O)(=O)Nc1nccc(Cc2c(C)c3ccc(Oc4ncccn4)cc3oc2=O)c1F", "Potency": "14.1 µM (active)"}, {"smiles": "C/C=C/C[C@@H](C)C(=O)[C@H]1C(=O)N[C@@H](C(C)C)C(=O)N(C)CC(=O)N(C)[C@@H](CC(C)C)C(=O)N[C@@H](C(C)C)C(=O)N(C)[C@@H](CC(C)C)C(=O)N[C@@H](C)C(=O)N[C@H](C)C(=O)N(C)[C@@H](CC(C)C)C(=O)N(C)[C@@H](CC(C)C)C(=O)N(C)[C@@H](C(C)C)C(=O)N1C", "Potency": "inactive"}, {"smiles": "O=C(O)[C@H](CC(=O)N1C[C@H]2CCCC[C@H]2C1)Cc1ccccc1", "Potency": "inactive"}, {"smiles": "O=C(NCc1cccc(O)c1)Nc1nc(-c2ccncc2)cs1", "Potency": "inactive"}, {"smiles": "COc1ccccc1C(=O)Nc1cc2c(cc1N1CCCC1)n(C)c(=O)n2C", "Potency": "inactive"}, {"smiles": "COc1cc2nccc(Oc3ccc(NC(=O)c4cn(C(C)C)c(=O)n(-c5ccc(F)cc5)c4=O)cc3F)c2cc1OC", "Potency": "inactive"}, {"smiles": "CC(C)N(CCCNC(=O)Nc1ccc(C(C)(C)C)cc1)C[C@H]1O[C@@H](n2cc(Br)c3c(N)ncnc32)[C@H](O)[C@@H]1O", "Potency": "31.6 µM (active)"}, {"smiles": "CC1=C(c2ccc(O)cc2)[C@H](c2ccc(OCCN3CCCCC3)cc2)Oc2cc(O)ccc21", "Potency": "inactive"}, {"smiles": "CN(C)Cc1ccc(S(=O)(=O)n2ccc(/C=C/C(=O)NO)c2)cc1", "Potency": "31.6 µM (active)"}, {"smiles": "CC(=O)N1c2ccc(-c3ccc(C(=O)O)cc3)cc2[C@H](Nc2ccc(Cl)cc2)C[C@@H]1C", "Potency": "inactive"}, {"smiles": "CC(C)C[C@H](CO)Nc1nc(S[C@@H](C)c2ccccc2)nc2nc(N)sc12", "Potency": "31.6 µM (active)"}]}]}
